These results are taken from PubChem BioAssay (EPA / NIEHS).

Activity calls are given as the source filed them. The calls were made as follows: active = hit-call score of the fitted dose curve at least 0.9, where 1 is the maximum; inactive = score below 0.9.

The nature of assay [1]: ATG_CRE_CIS: Attagene CIS-FACTORIAL HepG2 Assay for human cAMP Responsive Element (CRE) binding protein 3 (AID 2282926). The note with it: HepG2 CRE cis-reporter, Attagene multiplexed mRNA; actives raise or lower the signal. The gist of the method: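 Capillary electrophoresis of 6-FAM-labelled, HpaI-digested PCR products quantified reporter transcripts. These came from HepG2 transiently transfected with cis-element reporters and exposed to test chemicals for 24 hours, with DMSO defining baseline activity.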

Assay [2] addresses CCAAT/enhancer-binding protein beta (Homo sapiens) (UniProt P17676). As to the kind of experiment: ATG_C_EBP_CIS: Attagene CIS-FACTORIAL HepG2 Assay for human CCAAT/Enhancer Binding Protein (C/EBP) beta (AID 2282927). To be noted: HepG2 Attagene cis-factorial transcription factor reporter; actives raise or lower the signal. The procedure, abridged:
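RT-PCR/capillary electrophoresis fluorescence of reporter mRNA, 24 h post-dose, in HepG2 cells carrying transfected cis-promoter reporter units. Bidirectional curve fitting against DMSO baseline captures gain or loss of signal.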

The nature of assay [3]: ATG_CMV_CIS: Attagene CIS-FACTORIAL HepG2 Assay for human CMV (Internal Marker) (AID 2282928).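 Also: endpoint acts as a background internal control marker rather than a target.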 To be noted: HepG2 CMV promoter reporter, transcription factor profiling; actives raise or lower the signal. The gist of the method: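 Fluorescence intensity of RT-PCR-derived reporter fragments, resolved by capillary electrophoresis, gives the signal. HepG2 liver cells bearing transfected cis-element reporters were treated 24 h; activity in either direction was fit relative to DMSO-treated controls.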

Assay [4] can be described thus: ATG_DR4_LXR_CIS: Attagene CIS-FACTORIAL HepG2 Assay for human Liver X Receptor (LXR), DR4 submotif (AID 2282929). To be noted: HepG2 Attagene DR4 cis-reporter, mRNA transcription; actives raise or lower the signal. The gist of the method:
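Measures endogenous transcription factor activity via a DR4-driven reporter transcript in human HepG2 cells. Compounds incubated 24 h; mRNA quantified by RT-PCR and capillary electrophoresis, analysed as gain or loss of signal versus DMSO.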

Assay [5] deals with Aryl hydrocarbon receptor (Homo sapiens) (UniProt P35869). The assay is described as follows: ATG_Ahr_CIS: Attagene CIS-FACTORIAL HepG2 Assay for human Aryl Hydrocarbon Receptor (Ahr) (AID 2282930). The note with it: HepG2 AhR cis-factorial reporter transcription; actives raise or lower the signal. The procedure, abridged: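 HepG2 cells transiently transfected with cis-element-driven multiplexed reporter transcription units; endogenous transcription factor activity measured as reporter mRNA 24 h after dosing. RT-PCR, 6-FAM labelling, HpaI digestion, capillary electrophoresis; bidirectional fitting versus DMSO baseline.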
Sequence of Aryl hydrocarbon receptor (Homo sapiens) (P35869 whole entry, looked up): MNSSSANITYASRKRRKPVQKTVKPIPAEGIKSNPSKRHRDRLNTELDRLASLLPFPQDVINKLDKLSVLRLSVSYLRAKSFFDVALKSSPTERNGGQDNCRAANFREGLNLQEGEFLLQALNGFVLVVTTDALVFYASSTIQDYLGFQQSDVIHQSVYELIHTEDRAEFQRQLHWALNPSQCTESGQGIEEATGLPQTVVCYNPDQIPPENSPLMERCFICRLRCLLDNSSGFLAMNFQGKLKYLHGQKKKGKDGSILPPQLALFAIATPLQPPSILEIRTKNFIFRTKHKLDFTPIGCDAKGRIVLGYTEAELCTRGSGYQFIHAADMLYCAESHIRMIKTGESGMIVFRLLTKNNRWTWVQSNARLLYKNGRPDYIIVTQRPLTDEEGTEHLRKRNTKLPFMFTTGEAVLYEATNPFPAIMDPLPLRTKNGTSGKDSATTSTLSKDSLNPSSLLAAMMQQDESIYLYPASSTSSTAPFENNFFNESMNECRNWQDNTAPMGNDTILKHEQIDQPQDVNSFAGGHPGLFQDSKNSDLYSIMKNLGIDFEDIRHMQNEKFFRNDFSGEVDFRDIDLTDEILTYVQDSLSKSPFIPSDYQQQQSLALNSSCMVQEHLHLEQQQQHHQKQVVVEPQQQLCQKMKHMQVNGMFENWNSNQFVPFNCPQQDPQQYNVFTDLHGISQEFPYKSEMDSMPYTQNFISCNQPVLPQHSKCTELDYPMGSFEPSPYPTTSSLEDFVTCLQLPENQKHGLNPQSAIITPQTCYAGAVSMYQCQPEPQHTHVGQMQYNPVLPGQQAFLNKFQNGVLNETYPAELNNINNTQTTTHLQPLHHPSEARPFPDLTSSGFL

The nature of assay [6]: ATG_AP_2_CIS: Attagene CIS-FACTORIAL HepG2 Assay for human Activator Protein 2 (AP-2) (AID 2282932). To be noted: HepG2 AP-2 cis-reporter, Attagene transcription factor profiling; actives raise or lower the signal. The gist of the method:
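Cells (HepG2) transfected with promoter-driven reporter constructs, treated 24 h. Total RNA reverse-transcribed, reporter cDNA PCR-amplified, FAM-labelled by primer extension, digested, resolved by capillary electrophoresis. Activity fitted both directions versus DMSO.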

Assay [7] in a line: ATG_BRE_CIS: Attagene CIS-FACTORIAL HepG2 Assay for human Bone Morphogenetic Protein (BMP) Response Element (BRE) (AID 2282933). To be noted: HepG2 BMP response element reporter, Attagene transcription factor profiling; actives raise or lower the signal. The procedure, abridged:
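Endogenous transcription factor activity at a BMP response element was monitored in transfected HepG2 cells 24 h after dosing. Fluorescent RT-PCR products were resolved by capillary electrophoresis, and activity was fitted in both directions versus DMSO.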

Assay [8] concerns the target Transcription factor E2F1 (Homo sapiens) (UniProt Q01094). As to the kind of experiment: ATG_E2F_CIS: Attagene CIS-FACTORIAL HepG2 Assay for human E2F Transcription Factor 1 (AID 2282935). To be noted: HepG2 Attagene cis-reporter, E2F reporter RNA transcripts; actives raise or lower the signal. The gist of the method: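 First, HepG2 cells were transfected with reporter transcription units. Next, they were dosed for 24 h. Then RNA was isolated, converted to cDNA, PCR-amplified, FAM-labeled, HpaI-digested and analyzed by capillary electrophoresis.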

The nature of assay [9]: ATG_AP_1_CIS: Attagene CIS-FACTORIAL HepG2 Assay for human Activator Protein 1 (AP-1) (AID 2282931). To be noted: HepG2 Attagene cis-factorial AP-1 reporter mRNA; actives raise or lower the signal. The gist of the method:
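Bidirectional concentration-response fitting against DMSO controls. Underlying signal: reporter mRNA from cis-promoter constructs in transiently transfected HepG2, measured after 24 h by RT-PCR and capillary electrophoresis.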

Sequence of CCAAT/enhancer-binding protein beta (Homo sapiens) (P17676 whole entry, looked up): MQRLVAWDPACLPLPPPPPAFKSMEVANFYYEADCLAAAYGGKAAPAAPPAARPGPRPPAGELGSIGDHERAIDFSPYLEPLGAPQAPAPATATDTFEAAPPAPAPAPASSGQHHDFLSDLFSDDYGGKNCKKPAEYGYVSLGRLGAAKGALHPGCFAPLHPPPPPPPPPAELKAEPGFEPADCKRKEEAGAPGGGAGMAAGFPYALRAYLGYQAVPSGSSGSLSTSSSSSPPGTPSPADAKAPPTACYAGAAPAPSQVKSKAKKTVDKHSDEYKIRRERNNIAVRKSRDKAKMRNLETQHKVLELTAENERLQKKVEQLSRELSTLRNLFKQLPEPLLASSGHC
Sequence of Transcription factor E2F1 (Homo sapiens) (Q01094 whole entry, looked up): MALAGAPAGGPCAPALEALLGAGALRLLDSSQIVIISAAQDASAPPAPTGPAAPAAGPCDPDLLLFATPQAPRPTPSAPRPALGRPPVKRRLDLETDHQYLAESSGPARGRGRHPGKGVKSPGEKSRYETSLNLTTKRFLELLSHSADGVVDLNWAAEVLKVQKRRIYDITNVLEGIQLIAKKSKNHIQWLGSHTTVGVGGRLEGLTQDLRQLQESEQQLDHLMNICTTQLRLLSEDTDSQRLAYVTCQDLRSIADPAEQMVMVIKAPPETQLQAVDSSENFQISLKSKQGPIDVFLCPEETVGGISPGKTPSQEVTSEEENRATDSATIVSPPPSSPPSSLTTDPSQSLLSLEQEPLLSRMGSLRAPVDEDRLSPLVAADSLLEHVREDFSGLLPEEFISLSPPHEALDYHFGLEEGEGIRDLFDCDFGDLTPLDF

`COCCOCCOCCOCCOCCO`: the call in assay [1], in assay [2], in [3], in [4], in [5] and in assay [6] was inactive. Further, the outcome in assay [7] and in assay [8] was inactive.
As for `CCCC(=O)C(C)=O`, the result in [1], in assay [2], in assay [3], in assay [4], in [5] and in assay [6] was inactive. Moreover, the molecule was classed as inactive in assay [7] and in assay [8].
In the case of `C=C(C)C(=O)OCc1ccccc1`, the result in [1], in assay [2], in assay [3], in assay [4], in [5] and in [6] was inactive. Further, the molecule was classed as inactive in [7] and in [8].
Turning to `CC(=O)[C@H]1CC[C@H]2[C@@H]3CC=C4C[C@@H](O)CC[C@]4(C)[C@H]3CC[C@]12C`, the molecule was called inactive in assay [1], in assay [2], in [3], in assay [4], in [5] and in assay [6]. The molecule was classed as inactive in assay [7] and in assay [8].
`OCCCCCO`: the molecule was called inactive in assay [1], in assay [2], in assay [3], in assay [4], in assay [5] and in assay [6]. Further, the call in assay [7] and in [8] was inactive.
As for `CCC(=O)/C=C/C1C(C)=CCCC1(C)C` (configuration not stated), the molecule was called inactive in assay [1], in assay [2], in assay [3], in [4], in assay [5] and in assay [6]. The molecule was classed as inactive in [7] and in assay [8].
As a reminder, the AC50 is the midpoint of the concentration-response curve, whichever way the signal moves. As to `CCCc1c(OCCCOc2ccc(OCC(=O)O)cc2)ccc(C(C)=O)c1O`, the result in assay [1], in assay [2], in [4], in [5], in assay [6] and in assay [8] was inactive. Besides, the values for the AC50 in [3] and in assay [7] were 64.1 µM (active) and 137 µM (active), respectively.
Take `C=CC(=O)OCCn1c(=O)n(CCOC(=O)C=C)c(=O)n(CCOC(=O)C=C)c1=O`: the molecule was called inactive in [1], in assay [2], in [7] and in assay [8]. Also, the concentration at half-maximal activity (AC50) in assay [3] is 9.12 µM (active); in [4], 16.5 µM (active); in assay [5] it was 3.42 µM (active); in assay [6], 20 µM (active).
As for `CC(C)c1cccc(O)c1`, the outcome in assay [1], in [2], in assay [3], in [4], in assay [5] and in assay [6] was inactive. Moreover, the call in assay [7] and in [8] was inactive.
As for `OCC(CO)(CO)COCC(CO)(CO)CO`, the call in [1], in [2], in [3], in [4], in [5] and in assay [6] was inactive. Moreover, the molecule was called inactive in [7] and in assay [8].
Take `C=C(C)C(=O)O`: the call in [1], in [2], in [3], in assay [5], in assay [9] and in assay [6] was inactive. The outcome in assay [7] and in [8] was inactive.
Take `CC(=O)Nc1ccc(CC(=O)O)cc1`: the outcome in assay [1], in assay [2], in assay [3], in assay [5], in [9] and in assay [7] was inactive. The result in assay [8] was inactive.
Consider `Cc1ccccc1C=O`, for which the molecule was called inactive in assay [1], in assay [2], in assay [3], in assay [9], in assay [6] and in assay [7]. In [8], the molecule was called inactive. Besides, in assay [5], the AC50 was 53.5 µM (active).
For `O=C(Cl)c1cccc(C(=O)Cl)c1`, the result in [1], in assay [2], in [3], in [5], in assay [9] and in assay [6] was inactive. Further, the result in [7] and in [8] was inactive.
Consider `CCc1ccc(C=O)cc1`, for which the call in assay [1], in assay [2], in assay [3], in assay [5], in assay [9] and in [6] was inactive. The call in [7] and in [8] was inactive.
For `CCCCCCCCCCCCCOS(=O)(=O)O`, the molecule was called inactive in assay [1], in [2], in assay [3], in assay [5], in assay [9] and in assay [6]. Further, the outcome in [7] and in [8] was inactive.
